Compound activity (PubChem)
Sampled rows, rich in hits. Any-hit rate of the full collection: about 7.9%.
HT1080 IDH1KD tx: toxicity to HT-1080 IDH1 knockdown cells (counter line); HT-1080 IDH1 knockdown viability, ATP luminescence, 48 h; Potency, µM (top dose mostly 46.1 µM), for inactives: top-dose activity, negative = toxicity, usual class: cytotoxic; 2% of 360,000 active; AID 686971;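 note: 0% = DMSO wells and -100% = cell-free medium wells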
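HT-1080-IDH1KD cells (IDH1 knocked down), 750/well in RPMI with 5% FBS, treated with compound 48 h at 37 degrees C. Viability by CellTiter-Glo luminescence, normalised to DMSO and no-cell wells; concentration-response curves classed.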
KB-V1 MDR tox: kills drug-selected multidrug resistant KB-V1 cells; KB-V1 MDR cells viability, CellTiter-Glo, 72 h; Potency, µM (doses to about 46.1 µM), usual class: cytotoxic; 3.4% of 400,000 active; AID 1347076; note: % is set by controls: 0 for no effect and ±100 for the full control effect; nearly all actives have a fitted effect of over 60% in size
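Compound-treated KB-V1 multidrug-resistant cells, 72 h, 37 degrees C; viability by CellTiter-Glo. Fitted qHTS curves give the values.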
KB-3-1 cytotox: KB-3-1 parental cell cytotoxicity; KB-3-1 viability, CellTiter-Glo ATP luminescence, 72 h; Potency, µM (titrated, usually from 46.1 µM), most hits filed as cytotoxic; 1.4% of 400,000 active; AID 1347075; note: % is set by controls: 0 for no effect and ±100 for the full control effect; nearly all actives have a fitted effect of over 60% in size
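Cytotoxicity measured as CellTiter-Glo luminescence after 72 h at 37 C. Compound titrations were pinned onto drug-naive KB-3-1 parental adenocarcinoma cells grown in DMEM with 10% FBS, and normalized data fitted to concentration-response curves.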
HT1080NT lethal: kills 2HG-producing HT-1080-NT fibrosarcoma cells; HT-1080-NT fibrosarcoma viability, CellTiter-Glo ATP luminescence, 48 h; Potency, µM (highest dose often 46.1 µM), for inactives: top-dose activity, negative = less viability, usual class: cytotoxic; 1.6% of 360,000 active;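 note: NT is the 2HG producing partner of a matched IDH1 knockdown line; 0% = DMSO-treated cells and -100% = media-only wells without cells; nearly all actives have a fitted effect of over 55% in size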
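Viability by CellTiter-Glo luminescence after 48 h compound exposure at 37C of HT-1080-NT cells (750/well, RPMI, 5% FBS). % activity scaled between DMSO wells and medium-only wells, then curve-fitted and categorized by curve class.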
SW480 rerep: inducers of DNA re-replication in SW480 colon cancer cells; SW480 DNA re-replication, Hoechst DNA content imaging, 48 h; Potency, µM (series often up to 46.1 µM), for the others: at the highest dose re-replication activation, hits mostly activators; 1.8% of 340,000 active; note: % of control where 0% means no effect; nearly all actives have a fitted effect of over 55% in size
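Image-based read-out: total Hoechst fluorescence of nuclei (405 nm excitation, 500-530 nm emission), with hits raising the fraction of high-intensity nuclei. SW480 colon cells incubated 48 hr with compounds at 37 C.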
MCF10A rereplic: induces DNA re-replication in MCF 10a normal breast cells; MCF 10A DNA re-replication, Hoechst nuclear intensity, 48 h; 2.9% of 350,000 active; Potency, µM (top dose mostly 46.1 µM), inactives show at the highest dose activity, positive = re-replication, most hits filed as activators; note: % of control where 0% means no effect; nearly all actives have a fitted effect of over 50% in size
* hit, by the source's call; i = inactive; ? = inconclusive; nt = no result shown; [ ] = another dose, or the depositor's remark. Calls come from the whole dose curve; as a rule, active = well fitted curve in the direction sought with a large enough effect; inconclusive = small, poorly fitted or top-dose-only effect, or another doubt; inactive = no such curve, though single readings can be large; an effect the other way counts as inactive or inconclusive. Potency is the fitted concentration of half-maximal effect.

SMILES | HT1080 IDH1KD tx | KB-V1 MDR tox | KB-3-1 cytotox | HT1080NT lethal | SW480 rerep | MCF10A rereplic
CCC(CC)C1C(C#N)=C(N)Oc2n[nH]c(C)c21 (stereo not given) | 11.2µM* | i | i | 11.2µM* | 20.6µM* | ?
COc1ccc(C(C)=O)cc1COC(=O)Cc1n[nH]c(=O)c2ccccc12 | -14.8% | 13µM* | i | -2.8% | -2.8% | 6.2%
O=c1oc2c(CN3CCN(CCO)CC3)c(O)ccc2cc1-c1ccccn1 | 6.3% | ? | i | -1.7% | 6.51µM* | 8.2µM*
Cc1cc(C(=O)Nc2c(C)nn(Cc3ccc(F)cc3)c2C)no1 | nt | ? | i | nt | nt | nt
O=[N+]([O-])c1ccc(NC2CCCC2)cc1 | 8.1% | ? | i | 6.8% | -1.0% | 11.1%
O=C(CSc1c(Cl)cccc1Cl)NC1CCCc2ccccc21 (stereo not given) | -1.9% | 14.6µM* | i | -22.3% | 14.1% | 15.5%
O=C(NCc1ccccc1)c1cc(C2CCCN(C(=O)c3ccc4c(c3)CCO4)C2)on1 (stereo not given) | -15.2% | i | i | -12.3% | nt | nt
COc1ccc(CCNC(=O)c2ccccc2OCc2c(C)noc2C)cc1 | -7.9% | 5.8µM* | i | -2.2% | -3.7% | -4.0%
COc1ccc(Cl)cc1NC(=O)N1CCN(c2ccccc2OC)CC1 | -12.7% | i | i | -5.3% | 17.1% | -2.4%
CCOC(=O)C1CCN(C(=O)c2nn(-c3ccc(OC)cc3)c(=O)c3c2c2ccccc2n3C)CC1 | nt | i | i | nt | nt | nt
COc1ccc(NC(=O)C2CCCN(S(=O)(=O)c3ccc(F)cc3)C2)cc1 (stereo not given) | nt | i | i | nt | nt | nt
O=C(CNCc1ccccc1)Nc1ccccc1-c1ccccc1 | 11.4% | i | i | -1.0% | -3.2% | 23.1µM*
CCOC(=O)C1CCN(C(c2ccc(SC)cc2)c2c(O)cc(C)n(Cc3ccco3)c2=O)CC1 (stereo not given) | nt | i | i | nt | nt | nt
COC(=O)/C=C/c1cc(F)ccc1S(=O)(=O)Nc1ccccc1 | nt | ? | i | nt | nt | nt
C=CCSc1nc2c(c(=O)[nH]c(=O)n2C)n1C/C=C(/C)Cl | -1.9% | 13µM* | i | -1.1% | -7.5% | 16.0%
COc1ccc(NC(=O)CSc2nc(-c3ccc(OC)cc3)cc(=O)[nH]2)cc1 | nt | i | i | nt | nt | nt
Cc1cccc(N(CC(=O)NCc2ccccc2)C(=O)Cn2nnc(-c3ccc(C)o3)n2)c1 | -17.7% | 2.91µM* | i | 0.8% | 0.9% | -6.1%
CC(=O)O[C@H]1C(=O)[C@@]2(C)[C@H]([C@H](OC(=O)c3ccccc3)[C@]3(O)C[C@H](OC(=O)[C@H](O)C(NC(=O)c4ccccc4)c4ccccc4)C(C)=C1C3(C)C)[C@]1(OC(C)=O)CO[C@@H]1C[C@@H]2O (stereo not given in full) | 0.0092µM* | ? | 0.0092µM* | ? | 0.0651µM* | ?
Cc1cc(Cl)ccc1NC(=O)CN(c1ccccc1Br)S(C)(=O)=O | nt | i | i | nt | nt | nt
CCC(=O)Oc1ccc(-c2nc3ccccc3c(=O)o2)cc1 | nt | i | i | nt | nt | nt
OC(c1ccccc1)c1nc(-c2ccc(F)c(Cl)c2)cs1 (stereo not given) | ? | i | i | ? | nt | nt
O=C1Cc2cc(S(=O)(=O)N3CCCCC3)cc3c2N1CCC3 | nt | i | i | nt | nt | nt
CCOC(=O)c1c(C)[nH]c(C)c1S(=O)(=O)NCC(=O)N1CCN(c2ccccc2OC)CC1 | nt | i | i | nt | nt | nt
COc1ccc(CCn2c(=N)c(S(=O)(=O)c3ccccc3)cc3c(=O)n4ccccc4nc32)cc1 | 0.8% | i | i | 0.8% | 6.2% | 3.66µM*
COc1ccc(-c2nc3cc(NC(=O)COc4ccccc4C)ccc3o2)cc1 | nt | i | i | nt | nt | nt
SMILES | HT1080 IDH1KD tx | KB-V1 MDR tox | KB-3-1 cytotox | HT1080NT lethal | SW480 rerep | MCF10A rereplic
CCN(CC)c1ccc(NC(=O)COc2ccccc2C#N)cc1S(=O)(=O)Nc1ccc(OC)cc1 | 11.4% | 3.66µM* | i | 0.7% | ? | ?
COc1ccc(NC(=O)CCCCCN2C(=O)CCC2=O)cc1Cl | 1.0% | ? | i | 11.0% | -2.3% | 6.8%
Fc1ccccc1CNCCC(Cc1ccccc1)c1ccc2c(c1)OCO2 (stereo not given) | ? | ? | ? | 16.4µM* | ? | 29.1%
C/C(N)=C(/C#N)C(=O)CSc1nc2ccccc2c(=O)n1CCCOC(C)C | 16.0% | i | i | 0.9% | 7.2% | 8.6%
O=C(O)COc1cnc2ccccc2n1 | 1.8% | ? | i | -1.3% | -2.5% | -1.6%
C=CCN(CC=C)C(=O)c1cc(Cl)ccc1[N+](=O)[O-] | 2.8% | i | i | 5.7% | -32.3% | 4.4%
C=CCc1c(C)nc(C)nc1N/N=C/c1ccccc1O | -23.4% | 7.31µM* | i | 6.3% | 11.6µM* | 18.7%
Nc1ccc(C(=O)NN2C(=O)[C@H](Cl)C2c2ccc(Cl)cc2)cc1 (stereo not given in full) | 18.4µM* | ? | ? | ? | 9.2µM* | 16.4µM*
C[C@@H]1CN([C@H](C)CO)C(=O)CCCn2nncc2CO[C@H]1CN(C)Cc1ccc2cccnc2c1 | 1.4% | i | i | 10.4% | nt | nt
CCOC(=O)/C(=C\c1ccc(OC(F)F)cc1)C1=Nn2c(nnc2-c2ccc(Cl)cc2)SC1 | 3.66µM* | i | ? | 5.8µM* | 16.4µM* | 5.17µM*
COCc1cc(C)n(CC(=O)Nc2cccc(C(C)=O)c2)c(=O)c1C#N | nt | i | i | nt | nt | nt
CCCCN(CC)C(=O)Cn1nc(C)c2c(C)n(-c3ccccc3)nc2c1=O | nt | i | i | nt | nt | nt
COc1cccc(OC)c1/C(O)=C(\C#N)c1nc2ccccc2[nH]1 | -25.5% | i | i | 17.8µM* | -14.0% | 1.3%
COC(=O)[C@]12CCCCC=C1N(CCc1ccc(OC)c(OC)c1)C(=O)[C@H](CC(=O)NCc1ccc(C)o1)C2 | 22.0% | ? | i | 12.1% | nt | nt
N#CC1=C(Nc2ccccc2)SC=C(c2ccc(Cl)c(Cl)c2)N=C1N1CCOCC1 | -12.4% | i | i | -19.0% | -0.4% | 16.4µM*
CCc1ccc(NC(=O)C(Cc2ccccc2)NS(=O)(=O)c2ccc3c(c2)c(=O)n(C)c(=O)n3C)cc1 (stereo not given) | nt | i | i | nt | nt | nt
